Shown are actives, neighbours in structure and some others; about 14% of the full set was active somewhere.
Pf growth 48h – P. falciparum growth inhibition at 48 hours (one generation); P. falciparum luciferase growth in erythrocytes, 48 h; Potency, µM (series often up to 28.7 µM), hits mostly inhibitors; 310,000 tested, 5.9% active; AID 504832
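Luciferase-expressing parasites in RBCs, 2% Hct / 0.1% parasitemia final; RPMI 1640 + 0.5% Albumax; 37 C, 5% CO2, one generation; luminescence read-out, lower signal = inhibition.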
FBPA Giardia inh – Giardia lamblia aldolase inhibition; 290,000 tested, 0.71% active; Potency, µM (titrated, usually from 59.6 µM), most hits filed as inhibitors; purified Giardia FBPA; A8B2U2; AID 2451; note: nearly all actives have a fitted effect of over 55% in size
Target sequence (A8B2U2 whole entry, looked up): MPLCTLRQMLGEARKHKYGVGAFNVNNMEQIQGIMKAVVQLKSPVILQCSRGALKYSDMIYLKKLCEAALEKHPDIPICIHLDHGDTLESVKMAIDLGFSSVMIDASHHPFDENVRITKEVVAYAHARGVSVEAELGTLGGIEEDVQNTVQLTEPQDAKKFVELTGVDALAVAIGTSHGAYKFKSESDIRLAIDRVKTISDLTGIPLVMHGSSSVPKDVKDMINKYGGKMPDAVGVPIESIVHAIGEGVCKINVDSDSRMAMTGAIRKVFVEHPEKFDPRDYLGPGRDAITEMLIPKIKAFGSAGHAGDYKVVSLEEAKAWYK
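40 nM FBPA preincubated 10 min at RT with compound (up to 57.5 uM final), then substrate plus GAPDH/TPI/NAD/arsenate coupling and diaphorase/resazurin added. Fluorescence read after 20 min at RT, 525/598 nm.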
Pf growth 96h – inhibits malaria parasite growth, 96 h; P. falciparum luciferase reporter growth, 96 h; 320,000 tested, 6.9% active; Potency, µM (top dose mostly 28.7 µM), actives largely listed as inhibitors
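P. falciparum expressing integrated firefly luciferase grown in erythrocytes (2% hematocrit, 0.05% parasitemia final) with compounds for 96 hours at 37 C, 5% CO2. Growth inhibition read as loss of luminescence after adding luciferase detection reagent.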
HCMV antiviral – blocks human cytomegalovirus replication. HFF cells, HCMV-luciferase reporter, 72 h; stronger effect = lower value. activity change, negative = inhibition, % at 57.5 µM. 410,000 tested, 4.5% active; in the data active = activity change below about -60%; inconclusive = no clear call, values can overlap the other calls; inactive = above about -39%
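Inhibition of viral replication was scored as loss of reporter luminescence in HFFs infected with HCMV-luciferase (MOI 1 PFU/cell) for 72 h; compounds tested at 2 doses, normalized to buffer and Salinomycin controls.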
Sm TGR block – S. mansoni TGR enzyme inhibition; Q962Y6; AID 485364; Potency, µM (doses to about 114 µM), most hits filed as inhibitors; 360,000 tested, 3% active; purified TGR, DTNB reduction, TNB absorbance 405 nm; note: nearly all actives have a fitted effect of over 60% in size
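TGR 20 nM + NADPH 100 uM (dispensed conc.), cpd preinc 15 min RT; start with NADPH (500 uM addition) then DTNB (15 mM addition). Kinetic TNB absorbance, 405 nm filter. Four-parameter Hill fit across titration.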
Hits are given with their value; . = inactive; ? = inconclusive; / = no result shown; [ ] = remark or other dose. Unless noted, calls come from the whole dose curve; as a rule, active = well fitted curve in the direction sought with a large enough effect; inconclusive = small, poorly fitted or top-dose-only effect, or another doubt; inactive = no such curve, though single readings can be large; an effect the other way counts as inactive or inconclusive.

SMILES | Pf growth 48h | FBPA Giardia inh | Pf growth 96h | HCMV antiviral | Sm TGR block
O=C(Nc1ccc(N2CCOCC2)c(S(=O)(=O)Nc2ccccc2Cl)c1)c1ccc(=O)[nH]n1 | / | / | / | . | /
COc1ccc(N2CCN(C(=O)CCn3c(=O)[nH]c4cc(OC)c(OC)cc4c3=O)CC2)cc1 | / | / | / | . | .
Cc1ccc(-n2cc(CN3CCNC(=O)CC3)c(-c3ccc(F)cc3)n2)cc1 | ? | . | ? | ? | .
CCOC(=O)[C@H]1[C@H]2COc3ccc(Br)cc3[C@@H]2N2C(=O)CN(Cc3ccc(Cl)cc3)C(=O)[C@@]12C | / | / | / | . | /
O=c1[nH]cnc2c1C(c1ccccc1)c1c(nc[nH]c1=O)O2 | . | . | . | . | .
O=S(=O)(c1ccc(Cl)cc1)c1nc(-c2ccccc2)oc1N1CCN(c2ccccc2)CC1 | / | / | / | . | .
COc1ccc(-c2nnc(SCC(=O)O)n2Cc2ccccc2)cc1 | . | . | 7.38µM | . | ?
C/C(=N\Nc1ccc(S(=O)(=O)N2CCOCC2)cc1[N+](=O)[O-])C(C)C | . | . | ? | ? | 39.8µM
CCNC(=O)c1ccc2c(c1)C1C3CCC(C3)C1C(c1ccccc1)N2 (stereo not drawn) | 7.38µM | . | . | -62.6 | .
Cc1cc(C(=O)N/N=C/c2ccccn2)n[nH]1 | . | ? | . | . | /
Cc1nn(Cc2ccccc2)c(C)c1C=C1C(=O)NC(=S)NC1=O | . | . | ? | . | 7.94µM
O=Cc1sc(N2CCOCC2)nc1-c1ccccc1 | . | . | .[5.75 µM] | / | .
CC(=O)c1ccc(S(=O)(=O)NCc2ccc(C(=O)NCC(c3ccccc3)N(C)C)cc2)cc1 (stereo not drawn) | 13µM | . | ? | . | 14µM
CC(=O)c1cccc(NC(=S)NC(=O)c2cccc(Cl)c2)c1 | . | ? | . | . | 40µM
O=C(NCCN1CCCC1)[C@@H]1[C@@H](CO)[C@@H]2Cn3c(cccc3=O)[C@@H]2N1C(=O)c1ccccc1 | / | / | / | . | /
O=c1c(C(c2ccc(Br)cc2)c2c(O)nc3n(c2=O)CCS3)c(O)nc2n1CCS2 | . | . | . | . | ?
CCOC(=O)c1c(NC(=O)CSc2nc3ccccc3[nH]2)sc2c1CC(C)(C)NC2(C)C | 10µM | / | 7.4µM | . | .
CCOC(=O)c1c(SCCN2CCCCC2)n(-c2ccccc2)c(=S)n(-c2ccccc2)c1=O | / | / | / | . | /
COc1ccccc1NC(=O)C1=C(C)Nc2nc(CCCO)nn2C1c1cccnc1 (stereo not drawn) | . | . | 5.2µM | . | .
COc1ccc(-c2cc(C(=O)NCc3cccnc3)no2)cc1OC | . | . | 9.28µM | . | .
Cc1cccc(NC(c2ccccc2F)c2ccc3ccc(C)nc3c2O)n1 (stereo not drawn) | / | / | / | . | 5.01µM
COc1cc(/C=C/c2cc(C(F)(F)F)[nH]c(=O)n2)cc(OC)c1OC | ? | . | . | -97.0 | /
Cc1ccnc(Nc2nc(-c3c(C)nc4sccn34)cs2)c1 | 3.29µM | ? | ? | -75.7 | .
CCOC(=O)c1c(C)[nH]c(C(=O)CN2C(=O)NC3(CCCC3)C2=O)c1C | . | . | . | . | .
CCN(CC)C(=O)CSc1nc(-c2ccccc2)cc(-c2ccc(OC)cc2)c1C#N | / | / | / | -65 | .
SMILES | Pf growth 48h | FBPA Giardia inh | Pf growth 96h | HCMV antiviral | Sm TGR block
Cc1[nH]n(C(N)=S)c(=O)c1N=Nc1cccc(C(F)(F)F)c1 | 1.3µM | . | ? | . | .
O=c1[nH]ccc2c(S(=O)(=O)N3CCCNCC3)cccc12 | / | . | / | / | /
CCOc1ccc2c(c1)c(=O)c(S(=O)(=O)c1ccc(CC)cc1)cn2C | . | . | ? | ? | .
CN(C)CCC(=O)C(Cc1ccccc1)c1ccccc1 (stereo not drawn) | / | / | / | . | /
COc1ccc2cc(C(c3nnnn3C(C)(C)C)N3CCSCC3)c(=O)[nH]c2c1 (stereo not drawn) | 12µM | . | . | . | .
CCOC(=O)C1CCN(CCC(=O)Nc2ccc(C)c(C)c2)CC1 | . | . | . | -67.1 | .
COc1ccc(C(=O)N(Cc2ccco2)Cc2cc3cc(C)ccc3[nH]c2=O)cc1OC | / | / | / | . | /
Cc1ccc(S(=O)(=O)/N=C(\Sc2ccccc2)c2ccccc2)cc1 | . | . | . | . | 7.9µM
CC(=O)N1c2ccccc2C(C)CC12CCCCC2 (stereo not drawn) | . | . | / | . | .
COc1ccc(C2=NCCn3c2c2ccc(C(F)(F)F)cc2[n+]3[O-])cc1 | ? | / | . | . | .
O=[N+]([O-])c1cccn2cc(-c3ccc(Br)cc3)nc12 | ? | . | 4.7µM | -62 | .
C/C(=N\NC(=O)C(C)Sc1ccccc1)c1ccc([N+](=O)[O-])cc1 (stereo not drawn) | . | . | 9.28µM | . | .
COc1ccc(OC)c(NC(=O)c2cc(-c3ccc(C)cc3O)n[nH]2)c1 | 10.4µM | . | / | . | .
CCCCC/C=C\C[C@@H]1O[C@H]1C(O)/C=C\C/C=C\CCCC(=O)O (stereo partly drawn) | / | . | / | / | /
Nc1nc2[nH]c(=O)[nH]c2c(=O)[nH]1 | / | . | / | / | /
O=C(NCc1cccc(C(F)(F)F)c1)c1ccc(=O)[nH]c1 | . | . | . | . | .
Cc1nnc(N2CCC(C(=O)NCc3cccc(Cl)c3)CC2)c2nn(-c3ccccc3)c(C)c12 | / | / | / | -103.2 | .
CC(NC(=O)C1=CC=CN2CCS(=O)(=O)N=C12)c1ccc(Cl)cc1Cl (stereo not drawn) | . | / | ? | ? | .
CCCOc1ccc(C(=O)O/N=C(\CC)c2ccc(C)cc2)cc1 | . | . | . | . | .
NC(N)=NC(N)=Nc1ccc2ccccc2c1 | ? | . | ? | -69.3 | .
CCOC(=O)CCc1c(C)nc2cc(-c3cc(OC)cc(OC)c3)[nH]n2c1=O | / | / | / | . | .
Cc1occc1C(=O)NCc1cccs1 | . | . | / | . | .
COc1ccc(C(=O)NCC(c2ccco2)S(=O)(=O)c2cccs2)cc1 (stereo not drawn) | / | / | / | . | 8.91µM
CC(=O)N1CCN(c2ccc(NC(=O)c3ccc4c(c3)OCCO4)cc2)CC1 | / | . | . | . | .

Compound activity from PubChem.
